Screening data as filed in PubChem.
TDP43 rescue = qHTS of TDP-43 Inhibitors; TDP-43 expressing yeast growth rescue, BacTiter-Glo, 24 h; Potency, µM (series often up to 46.1 µM), without a hit: at the top dose growth rescue (activation), hits mostly activators; 410,000 tested, 1.8% active; note: % of control where 0% means no effect; nearly all actives have a fitted effect of over 50% in size
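Cell-based yeast growth screen: TDP-43 expression induced in galactose, inoculum OD600=0.02 after raffinose pregrowth to mid-log. Read-out BacTiter-Glo luminescence at 24 hr, 30 deg C; inhibition of toxicity seen as signal increase.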
aSyn rescue = qHTS of alpha-syn Inhibitors. Yeast expressing alpha-synuclein, growth rescue, BacTiter-Glo, 24 h. 370,000 tested, 0.14% active. AID 652106, 2013. Potency, µM (top dose mostly 46.1 µM), for inactives: top-dose growth rescue (activation), actives largely listed as activators; note: % of control where 0% means no effect; nearly all actives have a fitted effect of over 65% in size
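Galactose-induced alpha-syn yeast (OD600=0.02, raffinose-pregrown) + pinned cpd, 24 hr, 30 deg C; growth by BacTiter-Glo luminescence. Growth restoration scores as activation.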
FUS suppressor = qHTS for Suppressors of FUS Proteinopathy: Primary screen using FUS-linked yeast assay | S. cerevisiae FUS-expressing, growth rescue, OD600, 24 h | Potency, µM (top dose mostly 76.6 µM), hits mostly activators | 390,000 tested, 0.24% active | AID 1347120, 2019;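 note: plate controls were DMSO vehicle for no effect and reference control for full effect; nearly all actives have a fitted effect of over 55% in size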
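S. cerevisiae expressing FUS from galactose induction served as the toxicity model. Growth after 24hr at 30C, read as absorbance at 600 nm, indicates suppression of toxicity; compounds dosed at several concentrations.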
Abeta rescue = qHTS for compounds that reverse cellular toxicity of Amyloid beta (A-beta) peptide in yeast: Primary Screen | yeast expressing A-beta42, growth rescue, OD600, 48 h; response scale: 0% DMSO, 100% iron-clioquinol control | Potency, µM (series often up to 46.1 µM), usual class: activators | 410,000 tested, 0.063% active | AID 1347071, 2019; note: nearly all actives have a fitted effect of over 55% in size
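Growth rescue measured by 600 nm absorbance after 48 h yeast culture at 30 C with compound. Values normalized between DMSO and an equimolar ferric chloride plus clioquinol control.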
An asterisk follows results filed as active; i = inactive; ? = inconclusive; / = no result given; [ ] = dose if it differs, or a comment. Shown are actives, neighbours in structure and some others; about 2.1% of the full set was active somewhere. Calls come from the whole dose curve; as a rule, active = well fitted curve in the direction sought with a large enough effect; inconclusive = small, poorly fitted or top-dose-only effect, or another doubt; inactive = no such curve, though single readings can be large; an effect the other way counts as inactive or inconclusive. Potency is the fitted concentration of half-maximal effect.

SMILES	TDP43 rescue	aSyn rescue	FUS suppressor	Abeta rescue
CC(C)(Cc1cc(CC(C)(C)C(=O)O)cc(C(C)(C)C)c1)C(=O)O	35.5µM*	3.3%	i	i
Clc1cccc(-c2nc3ccc(Cl)cn3c2Cc2ccsc2)c1	?	0.0%	i	i
CCn1c(SCc2ccc(F)cc2)nc2c(c1=O)SCC2	17.8µM*	-0.3%	i	i
COc1ccc(C2CCC3(CCC(=O)N3CCO)CC2)cc1 (stereo unspecified)	/	/	i	/
COc1ccc(C)cc1NC(=O)C(Sc1nnc2ccccn12)c1ccccc1 (stereo unspecified)	-3.7%	-10.6%	/	i
Cc1c[nH]c2cccc(-c3cccc4ccccc34)c12	/	/	i	/
C=CCC[C@H](Cc1ccc(F)cc1)C(=O)OC[C@@H](Cc1c[nH]c2ccccc12)NC(=O)[C@@H](CC=C)CC(=O)N[C@@H](CO)Cc1ccccc1	-3.0%	4.9%	i	i
COc1ccc(Cn2cc(CN3[C@H](Cc4ccccc4)COc4cc(Br)ccc4S3(=O)=O)nn2)cc1	/	/	i	/
CC(=O)Nc1ccc(S(=O)(=O)O)c2cc(S(=O)(=O)O)c(N=Nc3ccc(N=Nc4ccc(S(=O)(=O)O)cc4)c4ccc(S(=O)(=O)O)cc34)c(O)c12	/	-58.5%	/	/
Fc1ccccc1NC(=S)NCCc1cccc(Cl)c1	?	-0.6%	i	22.4µM*
O=[N+]([O-])c1ccc(S(=O)(=O)Nc2ccncc2)cc1	15.1%	2.1%	i	i
COc1cccc(-c2cccc(-c3nc(C(=O)NCc4ccc(Oc5ccccc5)cc4)cc4c3[C@H](CCO)N(S(=O)C(C)(C)C)C4)c2)c1 (stereo partly specified)	?	-26.9%	?	i
CCN(CC)C(=O)C1CCCc2c1[nH]c1ccc(Cl)cc21 (stereo unspecified)	14.1µM*	-7.3%	i	i
CC(=O)c1cc(C(=O)c2ccccc2)sc1Nc1ccccc1	35.5µM*	9.2%	i	i
CC(C)(N[C@@H](Cc1c[nH]c2ccccc12)C(=O)NCC(c1ccccc1)c1ccccc1)C(=O)NC1CCCCC1	/	/	14.1µM*	/
COC(=O)N1C(=O)[C@](c2ccccc2)(C2CCCC2)N1C(=O)OC	14.1µM*	2.3%	i	i
CC1=NN(/C(=N\c2nnc(C)s2)Nc2ccc(C(C)(C)C)cc2)[C@H](c2ccc(C)cc2)S1	35.5µM*	-0.1%	?	i
COc1cc2c(c(OC)c1)[C@H](/C=C/c1ccccc1)[C@@H]([C@H](O)CO)OC2	/	/	i	/
Cn1nnc2c(NCc3ccccc3Cl)ncnc21	?	/	i	i
Cc1cccc(C)c1NC(=O)c1ccc2nc(CCc3ccccc3)oc2c1	12.6µM*	/	i	i
O/N=C1\CCCc2ccc3ccccc3c21	11.2µM*	11.6%	i	i
COc1cc2c(NC3CCN(C)CC3)nc(N3CCCN(C)CC3)nc2cc1OCCCCCCN(C)C	/	0.4%	/	/
Cn1ccc2c(-c3ccc(F)cc3)cc3c(c21)C1CCC3C1 (stereo unspecified)	0.0%	-19.5%	i	i
NC(=O)CSc1nc2ccccc2n1Cc1ccccc1F	23.4%	?	i	i
Cn1ccc2c(-c3ccc4c(c3)OCCO4)cc3c(c21)C1CCC3O1 (stereo unspecified)	22.4µM*	-13.2%	?	i
SMILES	TDP43 rescue	aSyn rescue	FUS suppressor	Abeta rescue
CC(=O)Nc1ccc(NC(=O)CCc2c(C)nc3c(c(C)nn3-c3ccc(C)cc3)c2C)cc1	17.5%	/	i	i
O=C(O[C@H]1CC[C@@]23CCCN2C(=O)CCC[C@H]3C1)N1CCOCC1	/	/	i	/
Cc1nn(C)c2c1c(C(F)(F)F)cc(=O)n2CC(=O)N1CCN(c2ccccc2F)CC1	22.4µM*	/	?	i
O=C(Nc1ccc(Cl)c(C(F)(F)F)c1)N1CCCC(O)C1 (stereo unspecified)	-3.0%	5.5%	i	i
CN(C)c1ccc(/C=C2\C=Cc3ccccc32)cc1Cl	/	-10.4%	/	/
C=CCN1C(=O)[C@@H](CC(=O)NCCCCc2ccccc2)[C@]2(C(=O)OC)CCCCC=C12	/	/	i	/
Cc1ccc(C)c(OCCC(=O)N2CCN(S(=O)(=O)c3cc(F)ccc3F)CC2)c1	17.8µM*	0.1%	i	i
Clc1ccccc1OCc1nn2c(-c3ccncc3)nnc2s1	11.1%	-10.4%	i	i
